From PubChem BioAssay (EPA / NIEHS)
Calls of active or inactive are those of the source. The calls were made as follows: active = hit-call score of the fitted dose curve at least 0.9, where 1 is the maximum; inactive = score below 0.9.

Assay: ATG_TAL_CIS: Attagene CIS-FACTORIAL HepG2 Assay for human TAL Basal Promoter (AID 2282966)
Conditions: HepG2 Attagene cis-factorial TAL promoter reporter; actives raise or lower the signal
Procedure: ATG_CIS is a cell-based, multiplexed-readout assay that uses HepG2, a human liver cell line, with measurements taken at 24 hours after chemical dosing in a 24-well plate.ATG_TAL_CIS is one of 52 assay component(s) measured or calculated from the ATG_CIS assay. It is designed to make measurements of mRNA induction, a form of inducible reporter, as detected with fluorescence intensity signals by Reverse transcription polymerase chain reaction (RT-PCR) and Capillary electrophoresis technology.Data from the assay component ATG_TAL_CIS was analyzed into 1 assay endpoint. This assay endpoint, ATG_TAL_CIS, was analyzed with bidirectional fitting relative to DMSO as the negative control and baseline of activity. Using a type of inducible reporter, measures of mRNA for gain or loss-of-signal activity can be used to understand the background control at the transcription factor-level as they relate to the gene . Furthermore, this assay endpoint can be referred to as a secondary readout, because this assay has produced multiple assay endpoints where this one serves a background control function. To generalize the intended target to other relatable targets, this assay endpoint is annotated to the background measurement intended target family, where the subfamily is internal marker.
Human liver HepG2 cells are transiently transfected with multiple reporter transcription units (MRTUs) in 6-well plates using FuGene 6 reagent (Roche; 3 ml FuGene/1 mg DNA). The MRTU constructs are regulated by a cis-regulating element (promoter). […] A major difference between the CIS and TRANS system is that in CIS activities of endogenous TFs are measured, whereas the TRANS assay evaluates changes in activities of exogenous, chimeric NR-Gal4 proteins. […] At the end of 24 hour incubation, total RNA was isolated using TriZol reagent (Invitrogen). The isolated RNA is then reverse-transcribed using oligo(dT) primer and Mo-MLV reverse transcriptase (Invitrogen) with DNAse I (Ambion) treatment for 30 min. The one-tenth of the produced cDNA was amplified by PCR using Taq DNA polymerase (Invitrogen) and two reporter sequence-specific primers. The PCR products were fluorescently labeled by primer extension with 6-arboxyfluorescein (6-FAM) 5'-labeled reporter sequence-specific primer (2 min at 95 C, 20 s at 68 C and 10 min at 72 C) and these products were digested with 5U of HpaI (New England Biolabs) for 2h at 37 C. The fragments were purified using Qiaquick PCR columns (Qiagen), analyzed on an ABI 3130xL genetic analyzer (Applied Biosystems) with peak positions identified by using a set of X-rhodamine (ROX)-labeled MapMarker1000 molecular weight standards (BioVentures). The raw capillary electrophoresis data was processed using Attagraph software (Attagene).

| SMILES | outcome | AC50 |
| --- | --- | --- |
| N#CCCCCC#N | inactive | – |
| CCCCCCCCCCCCCCCC[N+](C)(C)C | – | 138 µM (active) |
| Cc1ccc(C)c2ccccc12 | inactive | – |
| CN(C)C(=O)C(c1ccccc1)c1ccccc1 | inactive | – |
| CCC(C)c1cc([N+](=O)[O-])cc([N+](=O)[O-])c1OC(=O)C=C(C)C (stereo not given) | inactive | – |
| C#CC1(O)CCCCC1 | inactive | – |
| C=CCc1ccc(OC(=O)Cc2ccccc2)c(OC)c1 | inactive | – |
| CC(C)(Cl)Cl | inactive | – |
| CCCCOC(=O)CCC(=O)OCCCC | inactive | – |
| N#CC(c1ccccc1)c1ccccc1 | inactive | – |
| O=C1Nc2ccc(Cl)cc2C(c2ccccc2)=NC1O (stereo not given) | inactive | – |
| Nc1ccc(-c2ccc(N)c(N)c2)cc1N | inactive | – |
| CC(C)COP(=O)(OCC(C)C)OCC(C)C | inactive | – |
| [CH3][Sn]([CH3])([Cl])[Cl] | inactive | – |
| CCNCC | inactive | – |
| S=c1[nH]c2ccccc2[nH]1 | inactive | – |
| C[C@]12CC[C@H](O)C[C@H]1CC[C@@H]1[C@@H]2C[C@@H](O)[C@]2(C)[C@@H](C3=CC(=O)OC3)CC[C@]12O | – | 60.9 µM (active) |
| NNc1ccccc1 | inactive | – |
| COC(C)(C)CCC[C@H](C)C/C=C/C(C)=C/C(=O)OC(C)C | inactive | – |
| O=[N+]([O-])c1cc([N+](=O)[O-])c2ccccc2c1 | inactive | – |

| SMILES | outcome | AC50 |
| --- | --- | --- |
| Nc1cc(Cl)cc(Cl)c1 | inactive | – |
| CC(C)c1ccc(O)cc1 | inactive | – |
| O=C(CCN1CC1)OCC(CO)(COC(=O)CCN1CC1)COC(=O)CCN1CC1 | inactive | – |
| O=C(NCNC(=O)NC1C(=O)NC(=O)N1CO)NC1C(=O)NC(=O)N1CO (stereo not given) | inactive | – |
| O=[N+]([O-])c1ccc(Cl)cc1 | inactive | – |
| CCC[N+](=O)[O-] | inactive | – |
| ClC1=C(Cl)[C@]2(Cl)[C@@H]3[C@@H](Cl)[C@H](Cl)C[C@@H]3[C@@]1(Cl)C2(Cl)Cl | inactive | – |
| CCN(CC)C(=S)S | inactive | – |
| Oc1cc(Cl)ccc1Cl | inactive | – |
| CSc1nc(N=[N+]=[N-])nc(NC(C)C)n1 | inactive | – |
| CC(=O)C=Cc1ccccc1 | inactive | – |
| CC1CCC(=O)O1 (stereo not given) | inactive | – |
| CCCCCCC1CCOC1=O (stereo not given) | inactive | – |
| CN1C(=O)CCS(=O)(=O)C1c1ccc(Cl)cc1 (stereo not given) | inactive | – |
| CCOC(=O)NC(=S)Nc1ccccc1NC(=S)NC(=O)OCC | inactive | – |
| CC(Cc1ccc(C(C)(C)C)cc1)CN1C[C@@H](C)O[C@@H](C)C1 (stereo not given in full) | inactive | – |
| CC(C)CCCCCCCOC(=O)c1ccccc1C(=O)OCCCCCCCC(C)C | inactive | – |
| O=c1c2ccccc2c(=O)c2c1cc(Cl)c1[nH]c3c([nH]c12)c(Cl)cc1c(=O)c2ccccc2c(=O)c13 | inactive | – |
| CC1(C)C(=O)NC(=O)NC1=O | inactive | – |
| CC1(C)CC(=O)CC(C)(C)N1[O] | inactive | – |
